# The campaign covered roughly 77,000 compounds. About 4,600 (6%) were called active. Another 1% or so got no clear call; they are omitted. The sample holds actives, similar compounds and a random draw of the others, so the mix is not that of the screen.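 How the source made its calls: active means mean inhibition above about 93%, with at least 55% of replicates each passing it (limit read from the data, passing the limit was not always enough); inconclusive means only one of those two conditions holds; inactive means neither condition holds.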
# Experiment: T. cruzi intracellular proliferation inhibitors, primary screen, cell-based, beta-gal Tulahuen parasites, NIH3T3 host, luminescence (AID 624255)
# Conditions: T. cruzi beta-gal in NIH3T3, GalScreen luminescence, 90 h; at 8.34 µM; active compounds read high
row,SMILES,inhibition
1,COCC(=O)N(C)C[C@H]1Oc2cc(C#CC3CCCC3)ccc2S(=O)(=O)N([C@H](C)CO)C[C@@H]1C,22.9% (inactive)
2,CCCC#Cc1ccc([C@H]2[C@H](CO)N3CCCCN(S(=O)(=O)CC)C[C@@H]23)cc1,47.8% (inactive)
3,Cc1ccc(S(=O)(=O)N[C@H]2CC[C@@H](CC(=O)NCc3ccc(Cl)c(Cl)c3)O[C@H]2CO)cc1,64.8% (inactive)
4,C[C@@H]1CN([C@@H](C)CO)S(=O)(=O)c2ccc(-c3ccc(F)cc3)cc2O[C@H]1CN(C)C(=O)c1ccccc1F,84.8% (inactive)
5,C/C=C/c1ccc2c(c1)O[C@H](CN(C)Cc1ccccc1)[C@H](C)CN([C@@H](C)CO)S2(=O)=O,62.6% (inactive)
6,O=C(C[C@H]1C[C@H]2c3cc(NC(=O)c4ccc5c(c4)OCO5)ccc3O[C@H]2[C@@H](CO)O1)NCc1cccc(F)c1,38.1% (inactive)
7,COc1ccc(S(=O)(=O)Nc2ccc3c(c2)C(=O)N([C@@H](C)CO)C[C@H](C)[C@H](CN(C)Cc2ccc(C(=O)O)cc2)O3)cc1,-6.07% (inactive)
8,C[C@@H]1CN([C@@H](C)CO)C(=O)c2cc(NC(=O)C3CCCCC3)ccc2O[C@@H](C)CCCCO[C@@H]1CN(C)Cc1ccc(C(=O)O)cc1,15.2% (inactive)
9,CCNC(=O)Nc1ccc2c(c1)C(=O)N(C)[C@H]1CC[C@@H](CC(=O)N[C@H](C)c3ccccc3)O[C@@H]1CO2,13.7% (inactive)
10,CCCN1C[C@H](C)[C@@H](OC)CN(C)C(=O)c2cc(NS(=O)(=O)CC)ccc2OC[C@H]1C,-88% (inactive)
11,CCCC(=O)Nc1ccc2c(c1)C(=O)N(C)C[C@@H](OC)[C@@H](C)CN(Cc1cncnc1)[C@@H](C)CO2,-11% (inactive)
12,COc1ccc(S(=O)(=O)N2CCCCN3[C@H](C2)[C@H](c2ccc(C#CCC(C)C)cc2)[C@@H]3CO)cc1,103% (active)
13,COc1ccc(S(=O)(=O)N(C)C[C@@H]2OCCCC[C@H](C)Oc3ccc(NC(=O)Nc4ccccc4)cc3C(=O)N([C@@H](C)CO)C[C@H]2C)cc1,37.1% (inactive)
14,C[C@@H](O)C#Cc1ccc([C@H]2[C@H](CO)N3CCCCN(C(=O)c4ccc(F)cc4)C[C@@H]23)cc1,-25.9% (inactive)
15,CCCNC(=O)[C@@H]1[C@@H](CO)[C@@H]2Cn3c(cccc3=O)[C@H]1N2C(=O)C1CC1,38.4% (inactive)
16,C[C@H](CO)N1C[C@H](C)[C@@H](CN(C)C(=O)Nc2cc(F)ccc2F)Oc2cc(C#CC3CC3)ccc2S1(=O)=O,114% (active)
17,C[C@H](CO)N1C[C@H](C)[C@@H](CN(C)Cc2cccnc2)Oc2cc(C3=CCCC3)ccc2S1(=O)=O,93.1% (inactive)
18,CCN1[C@@H]2c3ccc(C4=CCCC4)c(=O)n3C[C@@H]2[C@@H](CO)[C@@H]1C(=O)NCc1ccccn1,26.1% (inactive)
